Measurements from PubChem BioAssay (NCATS).
Where “and” joins values, the source holds several entries; their conditions need not be identical. Identical values can stand only once. Inconclusive results are not listed. Calls of active or inactive are those of the source. Unless noted, calls come from the whole dose curve; as a rule, active = well fitted curve in the direction sought with a large enough effect; inconclusive = small, poorly fitted or top-dose-only effect, or another doubt; inactive = no such curve, though single readings can be large; an effect the other way counts as inactive or inconclusive.

What was measured:
[1] = qHTS assay for small molecule disruptors of the mitochondrial membrane potential - 1 hr assay (AID 651754; calls by dose curve; note: % is set by controls: 0 for no effect and ±100 for the full control effect; nearly all actives have a fitted effect of over 35% in size)
In short: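 In this qHTS format, a 1 hr compound treatment of HepG2 cells precedes Mito-MPS staining, and membrane potential is judged from aggregate (red) against monomer (green) fluorescence intensity.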

[2] = qHTS assay for small molecule disruptors of the mitochondrial membrane potential - 5 hr assay (AID 651755; calls by dose curve; note: % is set by controls: 0 for no effect and ±100 for the full control effect; nearly all actives have a fitted effect of over 40% in size)
In short: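 Seed HepG2 overnight, add compound, incubate 5 hr at 37C and 5% CO2, stain 30 min with Mito-MPS, then measure monomer (490/535 nm) and aggregate (540/590 nm) fluorescence.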

[3] = molecular target: Tumor necrosis factor (Homo sapiens) (UniProt P01375); assay: qHTS assay to identify small molecules that stimulate Tumor Necrosis Factor-alpha (TNF-alpha) secretion (AID 651757; active = well fitted curve in the direction sought with a large enough effect in the signal ratio; the % refers to the signal ratio; note: 0% is about no effect)
In short: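 Using 3000 THP-1 cells per well, compounds and controls were applied for 17 hrs at 37 C. Detection followed with two labeled anti-TNF-alpha antibodies (cryptate donor, XL665 acceptor) for 3 hr at room temperature, measured by TR-FRET.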

[4] = qHTS assay for environmental chemicals that activate the Aryl hydrocarbon Receptor (AhR) signaling pathway (AID 651777); conditions: 1A2-DRE human hepatoma cells, luciferase, 24 h; activation: stronger effect = higher value; note: % of control where 0% means no effect; nearly all actives have a fitted effect of over 15% in size
In short: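 Induction of CYP1A2 transcription through AhR is detected by luciferase in 1A2-DRE hepatoma cells. Compounds or DMSO act for 24 hr at 37 C before a 30 min One-Glo step at room temperature.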

[5] = molecular target: Nuclear receptor ROR-gamma (Homo sapiens) (UniProt P51449); assay: qHTS assay for small molecule antagonists of the retinoid-related orphan receptor gamma (ROR-gamma) signaling pathway (AID 651802);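 note: CHO cells with doxycycline-induced ROR-gamma expression; luciferase reporter luminescence driven by ROR response element; series mostly up to about 92 µM; % is set by controls: 0 for no effect and ±100 for the full control effect; nearly all actives have a fitted effect of over 60% in size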
In short: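 Doxycycline-induced reporter activity in engineered CHO cells (TET-inducible ROR, RORE-LUC) was measured by luminescence after 16hr compound exposure at 37C.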

[6] = qHTS assay for small molecule agonists of the antioxidant response element (ARE) signaling pathway measured by Nrf2-dependant transcriptional activity (AID 720636; active = well fitted curve in the direction sought with a large enough effect in the repeat runs; an effect the other way counts as inactive or inconclusive;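 note: HepG2 cells with an ARE-driven luciferase reporter; % of control where 0% means no effect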)
In short: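 We exposed ARE-luc HepG2 cells, seeded in assay medium with 1% dialyzed FBS and allowed 6 hr to adhere, to test compounds overnight (16 hr, 37 C) before measuring luciferase with ONE-Glo.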

[7] = qHTS assay for small molecule antagonists of the retinoid-related orphan receptor gamma (ROR-gamma) signaling pathway - cell viability counter screen (AID 720652; active = well fitted curve in the direction sought with a large enough effect in the repeat runs; an effect the other way counts as inactive or inconclusive;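 note: CHO reporter cells with doxycycline-induced ROR-gamma expression; series mostly up to about 92 µM; compound exposure lasted 16 hr before ATP read; % is set by controls: 0 for no effect and ±100 for the full control effect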)
In short: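 ATP-based viability readout in the ROR-gamma reporter CHO cells after 16 hr compound exposure under doxycycline induction.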

[8] = qHTS assay for small molecule agonists of the antioxidant response element (ARE) signaling pathway measured by Nrf2-dependant transcriptional activity - cell viability counter screen (AID 720653; active = well fitted curve in the direction sought with a large enough effect in the repeat runs; an effect the other way counts as inactive or inconclusive; note: % is set by controls: 0 for no effect and ±100 for the full control effect); conditions: ARE-bla HepG2 viability, CellTiter-Glo ATP luminescence, 16 h; stronger effect = lower value
In short: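 ARE-bla HepG2 cells (2,000/well) rested 5 hrs at 37C/5% CO2, then exposed to compounds in DMSO for 16 hrs. Viability was read in the same wells as intracellular ATP by luminescence, 30 min at room temperature after reagent addition.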

[9] = qHTS assay for cell viability of HEK293 cells (AID 743288); conditions: ATP luminescence (CellTiter-Glo), 18 h, stronger effect = lower value; note: % is set by controls: 0 for no effect and ±100 for the full control effect; nearly all actives have a fitted effect of over 50% in size
In short: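 Quantitative high-throughput screen: compounds were pinned onto parental HEK293 cells (2,000 per well) after a minimum 5 h settling at 37 C, incubated 18 h at 37 C, and intracellular ATP measured by luciferase luminescence.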

[10] = qHTS assay for cell viability of the p53RE-bla HCT-116 cell line (AID 743292); note: % is set by controls: 0 for no effect and ±100 for the full control effect; nearly all actives have a fitted effect of over 55% in size
In short: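 In this qHTS counter-screen, metabolically competent p53RE-bla HCT-116 cells were counted via their ATP content. Compounds were applied for 16 h at 37 C and luciferase-coupled luminescence was measured.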

[11] = molecular target: Nuclear receptor subfamily 1 group I member 2 (Rattus norvegicus) (UniProt Q9R1A7); assay: qHTS assay for small molecule activators of the rat pregnane X receptor (rPXR) signaling pathway (AID 651751; call rule not given here; note: 0% is about no effect); conditions: rPXR reporter cells, luciferase (One-Glo), 24 h
[12] = qHTS assay for small molecule activators of the human pregnane X receptor (PXR) signaling pathway (AID 720659; call rule not given here; note: 0% is about no effect)
[13] = molecular target: Peroxisome proliferator-activated receptor alpha (Homo sapiens) (UniProt Q07869); assay: qHTS assay for small molecule agonists of the peroxisome proliferator-activated receptor alpha (PPARalpha) signaling pathway (AID 651778); conditions: PathHunter PPARalpha complementation, chemiluminescence, 6 h; stronger effect = higher value; note: % of control where 0% means no effect
In short: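 Cells plated at 2,000/well and held overnight at 37 C, 5% CO2, then compound added by pin tool for 6 hr; after PathHunter detection reagent and 60 min at room temperature, chemiluminescence from enzyme complementation was read.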

[14] = qHTS assay to identify small molecules that stimulate interleukin-8 (IL-8) secretion (AID 651758; active = well fitted activation curve with a large enough effect in the signal ratio; the % refers to the signal ratio; note: 0% is about no effect)
In short: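 Quantitative HTS in THP-1 monocytic cells at 2000 cells per well, with 16 hrs compound incubation at 37 C. IL-8 in the medium was then quantified by HTRF immunoassay, read after 1-3 hrs at room temperature.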

Sequence of Nuclear receptor subfamily 1 group I member 2 (Rattus norvegicus) (Q9R1A7 whole entry, looked up): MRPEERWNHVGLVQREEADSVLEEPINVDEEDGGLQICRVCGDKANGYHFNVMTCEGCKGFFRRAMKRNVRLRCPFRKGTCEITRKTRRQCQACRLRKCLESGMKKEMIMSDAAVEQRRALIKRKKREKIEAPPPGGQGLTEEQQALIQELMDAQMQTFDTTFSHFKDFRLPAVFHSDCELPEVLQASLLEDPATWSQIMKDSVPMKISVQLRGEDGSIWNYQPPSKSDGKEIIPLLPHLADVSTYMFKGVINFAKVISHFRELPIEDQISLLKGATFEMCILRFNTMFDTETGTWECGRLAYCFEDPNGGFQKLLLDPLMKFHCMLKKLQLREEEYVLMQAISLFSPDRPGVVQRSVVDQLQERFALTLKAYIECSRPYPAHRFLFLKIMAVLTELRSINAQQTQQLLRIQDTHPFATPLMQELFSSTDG
Sequence of Peroxisome proliferator-activated receptor alpha (Homo sapiens) (Q07869 whole entry, looked up): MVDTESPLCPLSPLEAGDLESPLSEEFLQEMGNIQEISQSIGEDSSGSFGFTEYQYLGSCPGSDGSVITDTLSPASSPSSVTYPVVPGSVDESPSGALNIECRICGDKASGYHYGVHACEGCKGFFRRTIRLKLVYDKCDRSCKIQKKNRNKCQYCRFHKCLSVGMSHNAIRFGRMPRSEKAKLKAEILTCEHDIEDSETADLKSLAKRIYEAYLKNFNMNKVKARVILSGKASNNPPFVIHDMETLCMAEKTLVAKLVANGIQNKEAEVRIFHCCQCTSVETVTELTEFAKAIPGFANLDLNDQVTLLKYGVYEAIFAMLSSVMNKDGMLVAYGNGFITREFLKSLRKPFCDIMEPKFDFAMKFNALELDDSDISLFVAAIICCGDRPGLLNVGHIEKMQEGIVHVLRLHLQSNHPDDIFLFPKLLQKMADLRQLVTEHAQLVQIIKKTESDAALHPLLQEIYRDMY
Sequence of Tumor necrosis factor (Homo sapiens) (P01375 whole entry, looked up): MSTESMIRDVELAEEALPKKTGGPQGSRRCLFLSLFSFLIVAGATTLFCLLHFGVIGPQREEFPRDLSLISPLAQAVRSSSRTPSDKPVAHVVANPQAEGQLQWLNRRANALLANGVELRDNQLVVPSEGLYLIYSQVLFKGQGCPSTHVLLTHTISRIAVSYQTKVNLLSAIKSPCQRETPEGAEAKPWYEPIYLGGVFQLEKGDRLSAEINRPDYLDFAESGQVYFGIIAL
Sequence of Nuclear receptor ROR-gamma (Homo sapiens) (P51449 whole entry, looked up): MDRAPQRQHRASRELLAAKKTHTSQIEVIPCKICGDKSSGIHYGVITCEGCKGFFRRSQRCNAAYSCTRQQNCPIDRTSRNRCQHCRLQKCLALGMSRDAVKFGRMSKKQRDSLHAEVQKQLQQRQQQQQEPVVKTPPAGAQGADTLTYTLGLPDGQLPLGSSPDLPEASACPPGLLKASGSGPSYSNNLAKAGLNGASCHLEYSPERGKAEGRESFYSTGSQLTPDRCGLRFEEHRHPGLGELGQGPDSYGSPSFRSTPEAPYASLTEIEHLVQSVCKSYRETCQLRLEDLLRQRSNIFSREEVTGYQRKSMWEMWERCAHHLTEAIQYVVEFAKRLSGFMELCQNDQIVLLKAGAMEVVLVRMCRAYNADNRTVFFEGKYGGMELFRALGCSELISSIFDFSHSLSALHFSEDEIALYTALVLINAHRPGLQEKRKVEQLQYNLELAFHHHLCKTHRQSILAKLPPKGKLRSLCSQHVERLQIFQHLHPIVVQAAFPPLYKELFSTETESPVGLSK

CCCCCCCN
inactive: Potency [1] | Potency [2] | Potency [3] | activation [4] -0.576% | Potency [5] | outcome [6] | Potency [7] | max response [8] -1.43% | max response [9] 9.44% | Potency [10] | max response [11] -0.183% | outcome [12]

Nc1nc(CC(=O)O)cs1
inactive: Potency [1] | Potency [2] | Potency [3] | activation [4] -0.467% | Potency [5] | Potency [7] | max response [8] 4.24% | max response [9] -0.757% | Potency [10] | max response [11] -3.19% | outcome [12]

CC(=O)c1cccc([N+](=O)[O-])c1
inactive: Potency [1] | Potency [2] | Potency [3] | activation [4] 1.48% | max response [13] 0.67% | outcome [6] | Potency [7] | max response [8] 17.8% | Potency [10] | max response [11] -2.86% | outcome [12]

CNC(=O)N(c1ccccc1)c1ccccc1
inactive: Potency [1] | Potency [2] | Potency [3] | activation [4] -0.495% | max response [13] -2.12% | outcome [6] | Potency [7] | max response [8] -11.7% | max response [9] 1.15% | Potency [10] | max response [11] 1.74% | outcome [12]

Cc1ccc2oc(=O)ccc2c1
inactive: Potency [1] | Potency [2] | Potency [3] | activation [4] 8.69% and -0.308% | max response [13] 7.89% and -0.114% | Potency [7] | max response [8] -9.69% and -6.43% | max response [9] 2.42% and -2.56% | Potency [10] | max response [11] 9.5% and 1.03% | outcome [12]

N#CCc1ccccc1[N+](=O)[O-]
inactive: Potency [1] | Potency [2] | Potency [3] | activation [4] 4.16% | max response [13] -3.4% | Potency [5] | Potency [7] | max response [8] 3.79% | max response [9] -6.51% | Potency [10] | max response [11] 8.31%

CC(O)CC(C)O (centres undefined)
inactive: Potency [1] | Potency [2] | Potency [3] | activation [4] -0.953% | Potency [5] | Potency [7] | max response [8] -7.28% | max response [9] 7.82% | Potency [10] | max response [11] 6.25% | outcome [12]

FC(F)(F)c1ccccc1Cl
inactive: Potency [1] | Potency [2] | Potency [3] | activation [4] -0.14% | max response [13] -1.82% | outcome [6] | Potency [7] | max response [8] -5.26% | Potency [10] | max response [11] -1.61% | outcome [12]

NS(=O)(=O)O
inactive: Potency [1] | Potency [2] | Potency [3] | activation [4] 0.965% | max response [13] -1.54% | Potency [5] | Potency [7] | max response [9] 3.9% | max response [11] -5.24% | outcome [12]

Cc1ccc(C#N)cc1
inactive: Potency [1] | Potency [2] | activation [4] 2.83% | max response [13] 0.216% | Potency [5] | outcome [6] | Potency [7] | max response [8] 4.38% | max response [9] -2.64% | Potency [10] | max response [11] 3.52% | outcome [12]

CSc1ccc(C=O)cc1
inactive: Potency [1] | Potency [2] | activation [4] 0.018% | max response [13] -3.7% | Potency [5] | outcome [6] | Potency [7] | max response [8] -8.76% | max response [9] 8.71% | max response [11] 9.01% | outcome [12]

CCCCOCCOCCOCCCC
inactive: Potency [1] | Potency [2] | activation [4] -0.359% | max response [13] -5.07% | Potency [5] | outcome [6] | Potency [7] | max response [8] 10.5% | max response [9] 3.02% | Potency [10] | max response [11] -1.56% | outcome [12]

Cc1ccc(Br)cc1
inactive: Potency [1] | Potency [2] | Potency [3] | activation [4] 0.745% | Potency [5] | max response [8] -9.09% | max response [9] -7.93% | Potency [10] | max response [11] 10.2% | outcome [12]

Cc1cc(C)cc(N)c1
inactive: Potency [1] | Potency [2] | Potency [3] | activation [4] 2.65% | Potency [5] | max response [9] -3.25% | max response [11] 9.8% | outcome [12]

O=C(O)c1cc(Cl)cc(Cl)c1
inactive: Potency [1] | Potency [2] | Potency [14] | activation [4] 0.13% | max response [13] -2.98% | Potency [7] | max response [8] 0.662% | max response [9] 9.31% | Potency [10] | max response [11] -3.46% | outcome [12]

ClC/C=C/CCl
inactive: Potency [1] | Potency [2] | Potency [3] | max response [13] 1.16% | max response [8] -6.38% | max response [9] 4.84% | Potency [10] | max response [11] 5.09% | outcome [12]

C=C(C)C(=O)OCCCCCCCCCC
inactive: Potency [1] | Potency [2] | Potency [14] | activation [4] -0.81% | max response [13] -0.186% | Potency [5] | outcome [6] | Potency [7] | max response [8] -0.733% | max response [9] -5.31% | Potency [10] | max response [11] 3.26% | outcome [12]

C=Cc1ccccn1
inactive: Potency [1] | Potency [2] | Potency [14] | activation [4] 0.147% | max response [13] 0.108% | Potency [5] | outcome [6] | Potency [7] | max response [8] -6.91% | max response [9] 3.38% | Potency [10] | max response [11] 2.42% | outcome [12]
